Assay results from PubChem BioAssay.

Experiment: compound enhancement of TRAIL-induced cell killing – NB7 cells plus caspase-8, luminescence, panel, dose response (AID 652002)
Conditions: NB7 neuroblastoma +caspase-8, no TRAIL, compound-alone cytotoxicity counter-screen, luminescence viability, NB7+Caspase-8, run 1; at 12.5 µM (top of the series)
In the case of `CCOC(=O)[C@]12Cc3cc4ccccc4cc3[C@H]1N(Cc1ccccc1)C(=O)c1ccccc12`, the activity, % sensitization was 6.91%. `CCOC(=O)[C@]12Cc3cc4ccccc4cc3[C@H]1N(Cc1ccccc1)C(=O)c1cc(OC)ccc12` showed an activity, % sensitization of 7.37%. For `CC(C)CCn1c(=O)c(C(=O)Nc2ccccc2S(N)(=O)=O)c(O)c2ccccc21`, the activity, % sensitization was -27.8%. With `CCCC1(CCC)C(=O)NC(=NCc2ccccc2)NC1=O` the activity, % sensitization was -4.21%.

Experiment: as above
Conditions: NB7 neuroblastoma +caspase-8, no TRAIL, compound-alone cytotoxicity counter-screen, luminescence viability, NB7+Caspase-8, run 2; at 12.5 µM (top of the series)
Molecule `CCOC(=O)[C@]12Cc3cc4ccccc4cc3[C@H]1N(Cc1ccccc1)C(=O)c1ccccc12` has an activity, % sensitization of 3.45%. Work on `CCOC(=O)[C@]12Cc3cc4ccccc4cc3[C@H]1N(Cc1ccccc1)C(=O)c1cc(OC)ccc12` yielded an activity, % sensitization of 2.99%. Molecule `CC(C)CCn1c(=O)c(C(=O)Nc2ccccc2S(N)(=O)=O)c(O)c2ccccc21` has an activity, % sensitization of -20%. With `CCCC1(CCC)C(=O)NC(=NCc2ccccc2)NC1=O` the activity, % sensitization was -22.9%.
